# CendR NRP1 mod: NRP-1/CendR interaction modulation; inhibition, % at 25 µM; FAM-RPARPAR peptide binding to NRP-1, fluorescence polarization; O14786; actives 0.85% (n = 360,000); AID 602438;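 active means inhibition or corrected inhibition above about 18%, plus a signal ratio from 0.5 to 1.5, limit read from the data, passing the limit was not always enough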
# ERp5 block: blocks human ERp5 reductase activity on insulin | inhibition, % at 9.99 µM | Q15084 | actives 0.05% (n = 350,000) | ERp5 insulin aggregation, absorbance 650 nm, 90 min;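 active means mean replicate inhibition above about 25%, with every replicate also reaching it, limit read from the data, passing the limit was not always enough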
# PDI inh: blocks human protein disulfide isomerase activity | P07237 | PDI insulin aggregation turbidity, A650, 90 min | inhibition, % at 10 µM | actives 0.052% (n = 350,000);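 active means mean inhibition across replicates of 30% or more, whatever share of single replicates reach that level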
# PglD DTNB: blocks C. jejuni PglD acetyltransferase activity; actives 0.098% (n = 360,000); inhibition, % at 12.5 µM; purified PglD enzyme, DTNB colorimetric CoA detection; in the data active means inhibition above about 16%, passing the limit was not always enough
# ALR H2O2 inh: blocks human ALR sulfhydryl oxidase activity; purified ALR, DTT oxidation, H2O2 HRP-luminol luminescence; inhibition, % (concentration not given with the values); actives 3.8% (n = 290,000);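 active means mean replicate inhibition above about 79%, with every replicate also reaching it, limit read from the data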
# Target sequence (P55789 whole entry, looked up): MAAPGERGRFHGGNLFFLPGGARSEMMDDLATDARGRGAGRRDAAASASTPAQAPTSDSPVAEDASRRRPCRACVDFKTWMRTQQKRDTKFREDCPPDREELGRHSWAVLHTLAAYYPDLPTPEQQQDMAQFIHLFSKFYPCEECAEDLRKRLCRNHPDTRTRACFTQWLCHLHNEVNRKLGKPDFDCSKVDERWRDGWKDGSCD
# ARNT TACC3 PPI: disrupts binding between human ARNT and TACC3. inhibition, % at 9.99 µM. AID 623870. Q9Y6A5. actives 0.66% (n = 390,000). AlphaScreen His-ARNT PAS-B/GST-TACC3 binding, luminescence; TACC3 fragment carries E629A point mutation;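 active means mean inhibition of replicates at least 50% and at least half of replicates each reaching 50%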
# Numbers stand for hits; – = inactive; · = not tested or not shown. This excerpt belongs to a sample that is enriched for hits.
SMILES,CendR NRP1 mod,ERp5 block,PDI inh,PglD DTNB,ALR H2O2 inh,ARNT TACC3 PPI
O=C1CSC(c2cccnc2)N1c1ccc(Cl)cc1 (stereo unspecified),–,–,–,–,99,–
O=C(c1ccccc1F)N1CC(=O)N2[C@H](CO)[C@H](c3ccc(-c4ccc(F)cc4)cc3)[C@@H]2C1,·,–,·,·,·,·
C[C@H](CO)N1C[C@H](C)[C@H](CN(C)C(=O)CCCN(C)C)OCCCC[C@H](C)Oc2ccc(NC(=O)Nc3ccc(C(F)(F)F)cc3)cc2C1=O,·,·,·,–,·,–
COCC(=O)Nc1ccc2c(c1)C(=O)N(C)C[C@H](OC)[C@H](C)CN(CC1CCCCC1)[C@@H](C)CO2,·,–,·,–,·,–
COc1cc(/C=N\NS(=O)(=O)c2ccccc2)cc(OC)c1OC,–,–,–,–,–,–
C=CCn1c(Cc2nc3ccccc3[nH]2)n[nH]c1=S,–,·,–,–,–,49
CCCN1Cc2cccc(C(=O)Nc3ccc(C)cc3)c2C1=O,–,·,–,–,–,–
N#Cc1c(SCC(=O)Nc2nc3ccccc3s2)sc2c(O)cc(=O)[nH]c12,–,–,–,–,99,–
CN(C)c1ccc(/C=N/NC(=O)CNC(=O)c2ccc3c(c2)OCCO3)cc1,–,–,–,·,98,–
CSc1ncccc1C(=O)OCC(=O)NC1CCCCC1,22.8,–,–,–,·,–
COc1cc(/C=N/NC(=O)c2ccc(CSc3nc4ccccc4[nH]3)cc2)ccc1O,–,–,–,·,98.9,·
CCN(CC)CCN1c2ccccc2Sc2ccc3ccccc3c21,–,–,–,–,97.9,–
COc1ccc(OCC(=O)NNC(=O)C2CCCO2)cc1 (stereo unspecified),–,·,–,·,–,–
CC(NCc1ccc(N(C)C)cc1)C1CC2CCC1C2 (stereo unspecified),–,·,–,–,98.1,–
COc1ccc(-c2nc(CS(=O)CC(=O)NCCCN3CCOCC3)c(C)o2)cc1OC (stereo unspecified),–,–,–,–,99,–
Cc1onc(-c2c(F)cccc2Cl)c1C(=O)NC1CC1,–,–,–,–,–,–
O=C(O)c1ccc(COc2c(F)c(F)c(F)c(F)c2F)o1,–,·,–,·,96,–
C[C@@H]1CN([C@H](C)CO)C(=O)c2cc(C3=CCCCC3)cnc2O[C@@H]1CN(C)C(=O)Nc1cccc(F)c1,·,–,·,–,·,–
Cc1ccc(-c2ccc(CCC(=O)O)n2NC(=O)c2cccs2)cc1,–,·,–,–,98.9,–
O=[N+]([O-])c1cccc(N/N=C/c2cccc(O)c2O)c1,–,–,–,·,100,–
Cc1ccc(S(=O)(=O)N(C)C[C@@H]2OCCCC[C@H](C)Oc3ccc(NC(=O)Nc4c(C)noc4C)cc3C(=O)N([C@H](C)CO)C[C@@H]2C)cc1,·,–,·,–,·,–
O=C(Cn1c(=O)c2c(ncn2C2CCCC2)n(Cc2ccccc2)c1=O)N1CCc2ccccc21,29,·,–,–,–,–
COc1ccccc1/C=N/NC(=O)c1cccc(NC(=O)c2ccccc2C)c1,–,–,–,–,–,·
COCC(=O)Nc1ccc2nc3n(c(=O)c2c1)CCCCC3,–,–,–,–,–,–
Cc1c(CCCC(=O)O)sc(N)c1C(=O)c1cccc(C(F)(F)F)c1,–,–,–,–,96.3,–
SMILES,CendR NRP1 mod,ERp5 block,PDI inh,PglD DTNB,ALR H2O2 inh,ARNT TACC3 PPI
O=C(NC[C@H]1CC[C@H]2[C@H](CN2Cc2ccc(Oc3ccccc3)cc2)O1)C1CCOCC1,·,–,·,·,·,·
N=c1n(Cc2ccccc2)c2ccccc2n1CC(O)COc1ccccc1 (stereo unspecified),–,·,–,–,·,–
C=CCc1c(C)nc(-c2ccccc2)nc1N/N=C(\C)c1ccccc1,–,–,–,–,·,–
CCN(CC)c1ccc(NC(=S)NCC2CCCO2)cc1 (stereo unspecified),–,–,–,·,100,–
Cc1ccc(O)c(NC(=O)CCCC(=O)O)c1,–,–,–,–,82.2,–
CCOC(=O)C1CCCN(Cc2nc(N)nc(Nc3ccccc3)n2)C1 (stereo unspecified),–,·,–,–,–,48
O=C1N=C(N2C=CC(=C3C=CNC=C3)C=C2)/C(=C/N=NC(=O)c2ccccc2O)S1,41.4,–,–,–,·,–
CO[C@H]1CN(C)C(=O)c2ccc(NS(C)(=O)=O)cc2OC[C@@H](C)N(CCC(F)(F)F)C[C@@H]1C,·,–,·,–,·,–

# Screens: PubChem BioAssay, several laboratories
